High-throughput results from PubChem BioAssay.
SIRT5 inh: sirtuin-5 (human) deacylase inhibition. Q9NXA8. Purified SirT5, succinyl-peptide AMC, trypsin-coupled fluorescence. inhibition, % at 15 µM. hit rate 1.1% among 330,000; in the data active = inhibition above about 15%
Target sequence (Q9NXA8 whole entry, looked up): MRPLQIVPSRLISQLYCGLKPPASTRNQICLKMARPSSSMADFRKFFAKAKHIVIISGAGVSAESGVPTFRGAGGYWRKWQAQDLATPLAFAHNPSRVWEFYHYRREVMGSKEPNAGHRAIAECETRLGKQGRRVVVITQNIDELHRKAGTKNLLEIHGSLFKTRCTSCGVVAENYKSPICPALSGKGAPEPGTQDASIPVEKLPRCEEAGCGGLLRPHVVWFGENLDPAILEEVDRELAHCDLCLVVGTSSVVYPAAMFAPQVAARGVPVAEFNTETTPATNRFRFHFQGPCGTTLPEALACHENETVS
GSIS activator: GLuc luminescence reporter in INS-1E cells, primary screen for activators of glucose-dependent secretion of insulin; INS-1E GLuc reporter insulin secretion, 2-3 h; activation, % at 16.6 µM; hit rate 0.61% among 370,000; AID 743287;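 active = lowest replicate activation of at least 40%, so every replicate reaches that level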
ERAP1 HTS inh: ERAP1 (human) enzyme inhibition | hit rate 0.15% among 340,000 | AID 652197 | inhibition, % at 10.7 µM | Q9NZ08 | recombinant ERAP1, Leu-AMC fluorescence, 60 min;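 active = mean replicate inhibition of at least 30%, or all replicates individually reaching that 30% level; inactive = mean below 30% and not every replicate reaching it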
Casp6 inh: blocks human caspase-6 cleavage activity; purified caspase-6, Z-VEID-R110 cleavage fluorescence; inhibition, % at 12.5 µM; hit rate 0.53% among 350,000;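 active = mean inhibition across replicates at least about 35%, with every replicate also reaching that limit, limit read from the data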
Target sequence (P55212 24-179 limits assumed): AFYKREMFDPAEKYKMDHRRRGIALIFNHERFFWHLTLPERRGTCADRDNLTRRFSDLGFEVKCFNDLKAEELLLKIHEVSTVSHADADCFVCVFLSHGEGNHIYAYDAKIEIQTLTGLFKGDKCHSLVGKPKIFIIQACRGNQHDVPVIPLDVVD
Target sequence (P55212 194-293 limits assumed): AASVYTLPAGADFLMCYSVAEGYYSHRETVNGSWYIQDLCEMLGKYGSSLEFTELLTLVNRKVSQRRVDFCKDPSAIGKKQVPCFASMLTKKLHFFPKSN
FGF22 binding: binders of recombinant human FGF22 by thermal shift | AID 651658 | activity (Tm shift, normalised), % at 9.99 µM | hit rate 1.5% among 340,000 | Q9HCT0 | SYPRO orange fluorescence; percent of sucrose octasulfate shift, DMSO zero;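 active = mean Tm shift, scaled 0 neutral to 100 positive control, at about 1.3% or above, every replicate too, limit read from the data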
A number is an active result; 0 = inactive; - = no result shown; ! = not confirmed by another sample. An excerpt weighted towards active compounds, which were near 3.3% of everything screened.

SMILES	SIRT5 inh	GSIS activator	ERAP1 HTS inh	Casp6 inh	FGF22 binding
COc1ccc(CN(C)C[C@@H]2OCCCC[C@@H](C)Oc3ccc(NC(=O)Nc4c(C)noc4C)cc3C(=O)N([C@@H](C)CO)C[C@@H]2C)cc1	0	0	0	0	0
C=CCNC(=O)c1c(O)c2cccc3c2n(c1=O)CCC3	0	0	0	0	0
O=C(C[C@H]1C=C[C@H](NC(=O)c2ccccc2)[C@H](CO)O1)NCCc1ccncc1	0	0	0	41	0
O=c1[nH]c2ccccc2c(O)c1SCCO	18	0	0	0	0
Cc1ccccc1NC(=O)C(C)OC(=O)C1CC(=O)N(Cc2ccco2)C1 (stereo unspecified)	0	0	0	55	0
CCCC(=O)Nc1cc(C(=O)O)ccc1Sc1ccc(C)cc1	0	0	0	0	43
CC(C)(C)C(=O)N1N=C(c2ccc(NS(C)(=O)=O)cc2)CC1c1cccs1 (stereo unspecified)	0	0	0	0	43.2
Cc1cc(-c2ccccc2)[nH]c(=O)c1C#N	0	0	0	0	43
O=S(=O)(Nc1cccc(S(=O)(=O)N2CCCCC2)c1)c1ccccc1F	-	-	0	0	44
C[C@@H]1CN([C@@H](C)CO)C(=O)c2cc(NC(=O)Cn3cnnn3)ccc2O[C@@H]1CN(C)C	0	0	0	0	0
NC(=O)CCS(=O)(=O)CCN1CCCCC1	-	0	-	-	-
CC(=O)N(C)C[C@H]1Oc2cc(-c3ccc(C#N)cc3)ccc2S(=O)(=O)N([C@H](C)CO)C[C@@H]1C	0	0	0	0	0
COc1ccc(S(=O)(=O)Nc2ccc3c(c2)C(=O)N([C@@H](C)CO)C[C@@H](C)[C@H](CN(C)Cc2ccc(-c4ccccc4)cc2)O3)cc1	21	0	0	0	0
C[C@H](CO)N1C[C@H](C)[C@@H](CN(C)Cc2ccc(C(F)(F)F)cc2)OCCCC[C@H](C)Oc2ccc(NS(=O)(=O)c3ccc(Cl)cc3)cc2C1=O	19	0	0	0	0
CS(=O)(=O)C1=NSC2=NC(=O)/C(=C\c3cccn3-c3ccccc3Cl)C(=N)N21	0	0	0	40.6	-
C[C@@H]1CN([C@H](C)CO)C(=O)Cc2cc(NS(=O)(=O)c3ccc(F)cc3)ccc2O[C@@H]1CN(C)Cc1ccc(C(=O)O)cc1	0	0	0	0	0
CC(C)C(=O)Nc1ncc(Cc2ccccc2Cl)s1	0	0	0	0	0
Cc1ccc(-c2nc(C#N)c(NCC3CCCO3)o2)cc1 (stereo unspecified)	0	40	0	0	0
C[C@@H]1CN([C@@H](C)CO)S(=O)(=O)c2ccc(C#Cc3ccccc3)cc2O[C@@H]1CN(C)C	0	0	0	0	0
CC1=C(C(=O)N2CCOCC2)CC(CC(=O)NCC2CCCCC2)C(=O)N1CCC1=CCCCC1 (stereo unspecified)	23	0	0	0	0
CCCc1cc(=O)[nH]c(SCc2nc3ccc([N+](=O)[O-])cc3[nH]2)n1	0	0	0	0	43.3
CC(C)N1CCN(Cc2ccc(-c3ccccc3)cc2)CC1CCO (stereo unspecified)	0	0	0	0	0
C/C=C/c1ccc2c(c1)O[C@H](CN(C)C(=O)c1ccc3c(c1)OCO3)[C@H](C)CN([C@H](C)CO)S2(=O)=O	0	0	0	0	0
CC(SC(=S)N(C)Cc1cccs1)C(=O)O (stereo unspecified)	0	0	0	0	0
CC(C)Cc1cc(CN2CCCC(CO)(Cc3cccc(Cl)c3)C2)[nH]n1 (stereo unspecified)	0	0	0	0	0
SMILES	SIRT5 inh	GSIS activator	ERAP1 HTS inh	Casp6 inh	FGF22 binding
COc1ccc2[nH]cc(CCNS(=O)(=O)Cc3ccccc3)c2c1	0	0	0	0	43.2
Cc1nc([N+](=O)[O-])c(SCC(O)CCl)n1Cc1ccc(Cl)cc1 (stereo unspecified)	0	0	0	0	43
Cc1ccc(S(=O)(=O)N(C)C[C@@H]2Oc3cc(C#Cc4ccccc4)ccc3S(=O)(=O)N([C@@H](C)CO)C[C@@H]2C)cc1	0	0	0	39	0
O=C(O)CN1C(=O)C=CC1=O	0	0	0	36.1	0
COc1ccc(-c2coc3cc(O)cc(O)c3c2=O)cc1	0	-	0	0	2.2
CC[C@H](C)[C@H](NC(N)=O)C(=O)Nc1ccc(OC)c(Cl)c1	-	0	-	0	0
C[C@H]1CN([C@@H](C)CO)S(=O)(=O)c2ccc(/C=C/c3ccccc3)cc2O[C@H]1CN(C)C(=O)Nc1cc(F)ccc1F	22	0	0	0	1.8
Cn1nnc2cc(C(=O)Nc3ccccc3)ccc21	0	-	0	0	0
COc1cc(CN2C[C@@H]3N[C@H](C2)C3c2ccc(/C=C/c3ccccc3)cc2)cc(OC)c1 (stereo partly specified)	-	84!	-	-	0
CNC[C@@H]1Oc2ccc(NC(=O)c3ccncc3)cc2C(=O)N([C@H](C)CO)C[C@@H]1C	0	0	0	0	0
COc1ccc(Nc2nc3ccccc3s2)cc1	0	0	0	0	2.6
CCOC(=O)c1c2n(c3ccc(OC(C)=O)cc13)CCC2	0	48	0	0	0
COc1ccccc1CCNC(=O)CC1C(=O)NCCN1CCCc1ccccc1 (stereo unspecified)	0	0	0	0	0
O=C(Nc1ccc(C(=O)O)cc1)/C(=C\c1ccco1)NC(=O)c1ccc(Br)cc1	24.3	0	0	0	0
COc1ccc(N2C(=O)CC(Sc3nc(C)cc(C)c3C#N)C2=O)cc1 (stereo unspecified)	-	63	-	-	-
Cc1ccc(-n2c(O)c(/C=C3/C(c4ccccc4)=Nc4ccccc43)c(=O)[nH]c2=O)cc1	-	0	-	-	-
O=S(=O)(c1ccccc1)N1CC2(C1)[C@@H](c1ccccc1)[C@@H](CO)N2CCC(F)(F)F	0	0	0	0	0
O=C(NCCc1ccccc1)C1CCN(S(=O)(=O)N2CCOCC2)CC1	0	0	0	0	44
Cc1ccccc1S(=O)(=O)NCC[C@@H]1CC[C@@H](NC(=O)C2CC2)[C@@H](CO)O1	0	0	0	0	0
COc1cc(/C=C2/C(=N)N3C(=NC2=O)SN=C3S(C)(=O)=O)ccc1OS(=O)(=O)c1ccc(C)cc1	0	0	0	0	-
CCCCCCCCCCC(C(=O)O)C1(C(=O)O)CCC(=O)O1 (stereo unspecified)	0	-	38.5	0	0
Cc1ccc(N(CC(=O)N/N=C/c2cccnc2)S(=O)(=O)c2ccccc2)cc1	0	0	0	0	43.6
CCN(CC)C(=O)C1=C(C)N(Cc2ccc(OC)cc2)C(=O)C(CC(=O)NCCCN(C)C)C1 (stereo unspecified)	-	0	0	0	44
O=C(C[C@H]1CC[C@H]2[C@@H](COC[C@@H](O)CN2Cc2ccncc2)O1)NCc1ccncc1	0	0	0	0	0
O=C1/C(=C\c2ccco2)CCC/C1=C\c1ccco1	-	0	0	74	0
CCCNC(=O)N1CC2(CCN(C)CC2)c2c(n(C)c3cc(OC)ccc23)[C@H]1CO	-	0	-	-	0
